D1 potentiator: human D1 dopamine receptor positive modulation; potentiation, % at 10 µM; P21728; HEK293 TREx D1 cells, calcium flux, dopamine EC20 potentiation; actives 0.036% (n = 360,000); in the data active = potentiation above about 30%; note: 0% is about no effect
DRD3 agonist: D3 dopamine receptor (human) agonism. max activation, %. P35462. D3R DiscoveRx beta-arrestin cells, luminescence, 90 min. AID 652048. actives 0.58% (n = 410,000); in the data active = max activation above about 30%; note: 0% is about no effect
Target sequence (P35462 whole entry, looked up): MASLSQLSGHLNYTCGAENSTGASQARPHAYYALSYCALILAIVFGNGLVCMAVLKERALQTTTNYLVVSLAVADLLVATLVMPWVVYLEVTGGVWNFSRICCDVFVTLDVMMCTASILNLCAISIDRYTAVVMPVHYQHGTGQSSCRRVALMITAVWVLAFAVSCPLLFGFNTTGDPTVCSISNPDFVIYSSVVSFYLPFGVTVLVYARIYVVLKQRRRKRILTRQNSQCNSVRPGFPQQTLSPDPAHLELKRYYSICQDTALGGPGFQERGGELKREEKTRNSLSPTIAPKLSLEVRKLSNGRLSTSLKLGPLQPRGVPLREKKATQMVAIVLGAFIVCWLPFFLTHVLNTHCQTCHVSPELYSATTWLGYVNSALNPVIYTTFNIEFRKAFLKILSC
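Cells at 1500/well, incubated overnight, then treated with pinned compounds (dopamine as control) for 90 min at 37 degrees C. DiscoveRx reagent added for 30 - 60 minutes at room temperature; luminescence read.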
DRD3 antagonist: antagonists of human D3 dopamine receptor; AID 652054; D3R cells, DiscoveRx beta-arrestin luminescence, antagonist mode; stronger effect = lower value; actives 2.5% (n = 360,000); max response, negative = inhibition, %; in the data active = max response below about -50%; note: % is set by controls: 0 for no effect and ±100 for the full control effect
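Cells plated overnight at 1500 cells/well, then exposed to library compounds with dopamine controls for 90 minutes at 37 degrees C. DiscoveRx reagent added for 30–60 minutes at room temperature; luminescence read, quantitative HTS format.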
D1 ag: agonists of human D1 dopamine receptor. activation, % at 2 µM. actives 1% (n = 360,000). HEK293 T-REx D1 cells, calcium flux, agonist mode. P21728; in the data active = activation above about 30%; note: 0% is about no effect
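Agonism was scored from calcium flux recorded over 180 s (1 read/s) after pintool compound addition, following a 10-cycle baseline. Cells were inducible force-coupled HEK293 TREx D1, plated overnight at 30 C and loaded with no-wash calcium dye.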
D1 antagonist: human D1 dopamine receptor antagonism | AID 504652 | HEK293 TREx D1 cells, calcium flux, dopamine EC80; stronger effect = lower value | actives 3.2% (n = 360,000) | P21728 | activity change, negative = inhibition, % at 10 µM; in the data active = activity change below about -30%; note: % is set by controls: 0 for no effect and ±100 for the full control effect
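Tetracycline-induced HEK293 Trex D1 cells, force-coupled to calcium, dye-loaded; compounds added and read 180 s, then EC80 dopamine added and calcium flux tracked kinetically another 180 s.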
* hit, by the source's call; ? = inconclusive; . = no result shown. In the library only some 6% were active in any assay of this set; here they are far more common.

SMILES	D1 potentiator	DRD3 agonist	DRD3 antagonist	D1 ag	D1 antagonist
CC(C)CNC(=O)C1(C)CCCCCN1Cc1ccccc1-c1ccccc1 (configuration not stated)	.	-25.0	?	.	.
CCc1nn(CC(=O)NCCCN2CCN(C)CC2)c(=O)c2cc3sccc3n12	9.3	-12.1	-6.7	3.3	2.3
CCCNCC1COc2ccccc2O1 (configuration not stated)	-14.5	-43.7	-69.9*	1.4	-20.7
COc1ccc(C(=O)N(C)CC2CCN(CCc3cccc(C(F)(F)F)c3)CC2)cc1C	-1.9	-26.7	-77.2*	11.1	-48.6*
COc1ccc(CNc2nc(-c3ccco3)nn2C(=O)c2ccccc2C)cc1	-2.2	0.4	.	4.3	-36.0*
O=C1c2sc3nc4c(c(=O)n3c2C(=O)N1c1ccccc1)CCC4	5.9	-8.2	0.0	5.2	0.3
O=C(CNC(=O)c1cccc(Br)c1)N/N=C/c1cc(Br)cc(Br)c1O	-4.2	-29.8	-71.3*	10.0	9.1
Cc1ccc2nc(-c3ccc(NC(=O)COc4c(C)ccc(C)c4C)cc3)sc2c1	-0.1	0.8	.	7.1	3.8
Cc1cc(C)cc(-n2c3ccc(NC(=O)Cc4cccc5ccccc45)cc3c(=O)n2C)c1	.	-11.3	-14.2	.	.
CCCCNCCCOc1cc(Cl)ccc1Cl	-6.2	-17.0	?	15.0	-24.6
COc1cc(OC)c(NC(=O)N2CCc3cc(S(=O)(=O)N4CCC(C)CC4)ccc32)cc1Cl	-0.2	7.0	.	2.7	-2.1
CC(C)OC(=O)C(NC(=O)c1ccccc1)=C1CCCCC1	-1.6	0.5	-6.7	4.3	-38.3*
CCCCn1c(=N)n(CCCOc2ccc(F)cc2)c2ccccc21	-7.0	2.1	.	79.1*	-4.7
CCC(=O)Nc1cc(C(=O)NCC2CCCN2CC)c(OC)cc1N(C)C (configuration not stated)	-4.0	-37.8	-91.3*	1.5	-1.4
O=C(CN1C(=O)CSc2ccc(C(F)(F)F)cc21)Nc1ccccc1	-2.8	6.5	10.6	30.1*	-5.1
Cc1ccc(S(=O)(=O)N(CC(=O)Nc2cccc(N(C)S(C)(=O)=O)c2)c2ccc(Cl)c(Cl)c2)cc1	-12.1	-22.0	-21.9	3.5	-32.3*
O=c1c(S(=O)(=O)c2ccccc2)cn(Cc2ccc(F)cc2)c2cc(N3CCCC3)c(F)cc12	-3.6	-2.4	.	-1.7	8.9
Cc1cc(N2CCN(C3CCCCC3)CC2)nc2cccc(O)c12	-5.8	-9.8	-83.9*	1.4	4.5
CC(NCC(O)COc1ccc(Br)cc1)c1ccccc1 (configuration not stated)	-9.6	-17.4	-10.5	7.4	-13.6
CCOC(=O)CCC(NC(=O)CCCCC(=O)NC(CCC(=O)OCC)C(=O)OCC)C(=O)OCC (configuration not stated)	-4.8	0.8	1.2	4.0	10.9
Cc1ccc2oc(/N=C(\N)NC(=O)C(C)(C)C)nc2c1	-3.9	-13.6	-52.2*	-1.1	-18.4
COc1cccc(-n2c(=O)c3sc4ccccc4c3n(CC(=O)NC3CCCCC3)c2=O)c1	-1.2	-9.5	.	7.5	3.5
CC(Oc1ccccc1)C(=O)NC1CCCCCCC1 (configuration not stated)	-4.8	21.3	2.1	1.2	4.2
Cc1ccc(-n2c(=O)c3cccnc3n2CC(=O)Nc2cc(C)cc(C)c2)cc1	-5.5	0.4	.	2.2	0.7
Cc1ccc(C)c(SCC(=O)NNC(=O)c2ccccc2)c1	3.4	18.7	4.2	4.6	-17.7
SMILES	D1 potentiator	DRD3 agonist	DRD3 antagonist	D1 ag	D1 antagonist
NC(=O)NCc1ccccc1Cl	-3.1	4.5	4.1	0.7	-38.0*
COc1ccc(-c2sc3ccccc3c2-c2ccc(OC)cc2F)cc1	.	1.8	27.6	.	.
NS(=O)(=O)c1ccc(NC(=S)N2CCN(c3ccccc3Cl)CC2)cc1	-8.1	3.1	0.4	4.7	-40.0*
COc1cccc(/C=C/C(=O)Nc2ccc3nc(N4CCN(C)CC4)cc(C)c3c2)c1OC	-1.0	-19.6	.	7.3	-5.3
CCCCn1nnc(NC(=O)c2ccc(-c3cccc(Cl)c3)o2)n1	-3.7	-3.9	-86.2*	6.0	-17.2
O=C(Nc1cc(C(F)(F)F)ccc1Cl)[C@H](O)CCc1ccccc1	-5.0	.	.	16.7	-7.8
